Experimental data reported in ChEMBL document CHEMBL5308504, “Tm Shift (DSF) assay results for EUbOPEN Chemogenomics Library” (2023).

Molecular target: Bromodomain-containing protein 4 (Homo sapiens) (UniProt O60885)
Details: Compound concentration 20.0 uM, Protein concentration 2.0 uM, Result type QC Liability

| SMILES | ΔTm [°C] |
| --- | --- |
| Cc1cc(CN(CC(=O)Nc2ccc(Cl)cc2Cl)C2CCCCC2)ccc1OCC(=O)O | -1.17 |
| CCC(=O)N[C@@H]1CC[C@H](C(=O)N(C)c2ccc(-c3nc4ccccc4o3)cc2)C1 | -0.34 |
| O=c1cc(C2CCNCC2)n2nc3cccc(Cl)c3c2[nH]1 | -0.48 |
| COc1c(NC(=O)c2cc3cccc(Oc4ccnc(C(=O)N5CCN(C)CC5)c4)c3n2C)cc(C(C)(C)C)cc1NS(C)(=O)=O | -2.76 |
| CN(C)C(=O)Cn1cc(-c2nc(C3(c4ccc(-c5cnc(N)nc5)cc4)CC3)no2)cn1 | -1.16 |
| COc1ccc(CC[C@@H](OC(=O)[C@H]2CCCCN2C(=O)[C@@H](c2cc(OC)c(OC)c(OC)c2)C2CCCCC2)c2cccc(OCCN3CCOCC3)c2)cc1OC | -4.83 |
| Cc1ccc(NC(=O)c2ccc(CN3CC[C@H](N(C)C)C3)c(C(F)(F)F)c2)cc1Nc1nccc(-c2cncnc2)n1 | -1.21 |
| CCCc1c(OCCCOc2ccc(OCC(=O)O)cc2)ccc(C(C)=O)c1O | -2.92 |
| CCC(C(=O)Nc1ccc(-c2cc3ccccc3s2)c(C(N)=O)c1)c1nccs1 (centres undefined) | -0.87 |
| O=C(Nc1cccc(Nc2nccc(Nc3cccc(C(F)(F)F)c3)n2)c1)C1CC1 | 1.77 |
| CNC(=O)COc1cc2cc(Nc3nc(N4CCC(C(=O)N(C)C)CC4)ncc3Cl)cc(OC)c2n(C)c1=O | -1.01 |
| COc1ccccc1N1CCN(c2ncnc3c2cnn3-c2ccccc2)CC1 | 0.01 |
| Nc1ncnc2c1ccn2[C@@H]1O[C@H]([C@@H](O)c2ccccc2)[C@@H](O)[C@H]1O | -2.22 |
| COCc1c(-c2cc3cc(C)cc(OC)c3s2)c2c(N)ncnn2c1CN[C@@H]1CCNC1=O | 1.53 |
